# Screening results deposited in PubChem BioAssay by University of Kansas High Throughput Screening Laboratory.
# This is one part of a sample in which hits are shown more often than they occur.
# Pf apPOL inh = Pf-apPOL DNA polymerase inhibition. Recombinant Pf-apPOL, molecular beacon fluorescence, 1.5 h. inhibition, % at 10 µM. hit rate 0.25% among 210,000. AID 1794808
# mHTT CaM bind = mHTT-calmodulin interaction abrogation | P42858 | AlphaScreen His-mHTT/GST-CaM binding, luminescence | inhibition, % at 15 µM | hit rate 3.6% among 190,000 | AID 1671202;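 further: 0% = both proteins with DMSO and 100% = one protein alone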
# * = called active by the depositor; i = inactive; / = not tested or not shown; ! = not confirmed by another sample. No stated cut-off is given here; in the data, active means inhibition above about 50%; inactive means the rest.
SMILES,Pf apPOL inh,mHTT CaM bind
O=C(CCN1CCCCC1)Nc1ccc(OC(F)(F)Cl)cc1,0,2
COc1ccc(-c2ccc(CN3C(CC(C)C)C(=O)N(Cc4cn(CCC5OCCCO5)nn4)CCS3(=O)=O)cc2)cc1OC (centres undefined),2,21
CCN1C(=O)C2(SCCN2C(=O)C2CCCC2)c2cc(F)ccc21 (centres undefined),1,55*
Cc1cc(C)c(S(=O)(=O)N=C2C=CC(=O)C(Br)=C2)c(C)c1,-4,53*
COc1cccc(C2=NN(C(=O)c3ccc(Cl)cc3)C(O)(C(F)(F)F)C2)c1 (centres undefined),0,30
O=C1CCC[C@H]2C[C@H](NCc3ccc(F)cc3)CC[C@]23CCCN13,-7,-6
O=C(c1ccoc1)N1CCCC(c2ccnc(Nc3cccc(F)c3)n2)C1 (centres undefined),-2,72*
CCn1c(C2CCN(C(=O)c3ccccc3C)C2)nc2cccnc21 (centres undefined),-1,4
Cc1ccc(NC(=O)N2CC3CCCN3c3ccccc32)cc1F (centres undefined),1,90*
COc1ccc(CNC(=O)c2cccc(N3CCNC(c4ccccc4)C3)n2)c(OC)c1 (centres undefined),-4,97*
OCCN(CCO)Cc1ccc(Cl)c(Cl)c1,2,-1
O=C(c1cccc(F)c1)c1coc2ccc(Cl)cc2c1=O,-11,26
CCC1CN(C(=O)Nc2ccc(OC)cc2)c2ccccc2O1 (centres undefined),2,1
Cc1nc(C)c(-c2csc(Nc3ccc(N)cc3)n2)s1,-23,87*
Cc1cc(S(=O)(=O)N2CCN(c3nc4ccncc4n(C)c3=O)CC2)ccc1F,-2,-2
O=C(NC(Nc1ccc(I)cc1)C(Cl)(Cl)Cl)c1cccs1 (centres undefined),-3,84*
Cc1cccc2oc(-c3cc(N=Cc4cccc([N+](=O)[O-])c4)ccc3O)nc12,-2,2
COc1cn(CC(=O)Nc2ccc([N+](=O)[O-])cc2)c(CSc2nncn2C)cc1=O,-6,-2
O=C(Nc1ccc(-c2nc3ccccc3s2)c(O)c1)c1ccc(F)cc1,0,-4
O=C(NCCCc1ccccc1)C1(n2cccc2)CCCCC1,-6,51*
CC1(C)OC(=O)C(=Cc2c(F)cccc2Cl)C(=O)O1,-13,/
O=c1[nH]c2c(s1)C(c1cccnc1)C1C3CCC(C3)C1S2 (centres undefined),-4,-2
CC1CC(=O)C2=C(C1)Nc1nc(C(F)(F)F)nn1C2c1ccccc1 (centres undefined),1,-10
O=C(NCCN1CCN(c2ccccc2F)CC1)C1(n2cccc2)CCCCC1,-9,24
O=C(c1ccco1)N1CCN(CC(=O)N2CCCc3c2c(=O)oc2ccc(O)cc32)CC1,8,1
SMILES,Pf apPOL inh,mHTT CaM bind
CC1CCN(S(=O)(=O)c2ccc(C(=O)Nc3nc(-c4ccccn4)cs3)cc2)CC1,-3,98*
COc1ccc(-c2nnc(N3CCC(C(=O)NC(C)c4ccccc4)CC3)o2)cc1 (centres undefined),-2,4
CC(C)N1CCC(CC(=O)N2CCCC3(C2)Nc2ccccc2NC3=NC(C)(C)C)CC1 (centres undefined),-5,46
COc1cccc(-c2cc(C3CCN(C(=O)Nc4cc(OC)ccc4OC)CC3)[nH]n2)c1,0,46
Cc1cccc(N2CCN(C(=O)c3cn4c(n3)CN(CC(C)C)CC4)CC2)c1C,-8,71*
O=C(Nc1c2c(nn1-c1ccc(F)cc1)CSC2)c1ccc(Cl)c([N+](=O)[O-])c1,-7,6
CCSc1nnc(NC(=O)c2cnccn2)s1,-8,4
CC(=O)N1CCc2sc(C(=O)NCc3cccc(Br)c3)cc2C1,0,56*
Cc1ccc(NC(=O)c2ccc3c(c2)Sc2ncccc2C(=O)N3C)c(F)c1,-4,-2
O=C(Nc1nccs1)C(c1ccccc1)n1cccc1 (centres undefined),5,35
CCCCN(C)C(=O)CN1CCN(C(=O)Nc2ccccc2)CC1=O,7,-3
Cc1nc2c(SCC(=O)NCc3ccco3)nnc(-c3ccccc3)c2s1,40,53*
CCOC(=O)CC1(NC(=O)N2CC3CCCN3c3ccccc32)CCCCC1 (centres undefined),-3,64*
CN1C(=O)Cc2cc(C(=O)NCc3cccc(C(F)(F)F)c3)ccc21,-4,-1
O=C(NNC(=O)c1cc2cc(Br)ccc2oc1=O)c1ccc(O)cc1O,73*,54*
CN1C(=O)/C(=N\OC(=O)c2ccc(Br)cc2)c2ccccc21,1,i
COc1cccc(Nc2ccc3noc4c3c2C(=O)c2ccccc2-4)c1,-23,58*
CC(CNc1ccc(Cl)cc1[N+](=O)[O-])Oc1nonc1-c1ccccc1 (centres undefined),1,32
O=C(CSc1nccn1-c1cccc(Cl)c1)Nc1cccc(C(F)(F)F)c1,-2,61*
